Data reported in PubChem BioAssay (Tox21).
Inconclusive results are not listed. Active and inactive are the calls of the source. Unless noted, the call rests on the fitted dose curve.

Key:
[1] = target: Peroxisome proliferator-activated receptor delta (Homo sapiens) (UniProt Q03181); test: qHTS assay to identify small molecule agonists of the peroxisome proliferator-activated receptor delta (PPARd) signaling pathway (AID 743212)
How it was run: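 HEK293H PPARd-bla cells; 5 h preincubation 37 C/5% CO2; compound (DMSO) 37 C; LiveBLAzer B/G FRET substrate 2 h RT; fluorescence intensity.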

[2] = qHTS assay to identify small molecule antagonists of the peroxisome proliferator-activated receptor delta (PPARd) signaling pathway - cell viability counter screen (AID 743213; active means well fitted curve in the direction sought with a large enough effect in the repeat runs; an effect the other way counts as inactive or inconclusive; further: nearly all actives have a fitted effect of over 50% in size)
How it was run: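 Cytotoxicity counter screen: CellTiter-Glo luminescence read 30 min after addition, in the same wells as the reporter assay. There, PPARd UAS-bla HEK293H cells (3000/well) were treated 17 h at 37 C with compound and 300 nM L165041.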

[3] = target: Peroxisome proliferator-activated receptor delta (Homo sapiens) (UniProt Q03181); test: qHTS assay to identify small molecule antagonists of the peroxisome proliferator-activated receptor delta (PPARd) signaling pathway (AID 743215; active means well fitted inhibition curve with a large enough effect in the signal ratio in the repeat runs, not every such curve was filed as active; the % refers to the signal ratio;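 further: cells stimulated with agonist L165041 at 300 nM final during compound exposure; series mostly up to about 62 µM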)
How it was run: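 Antagonist-mode beta-lactamase reporter screen: HEK293H cells with UAS-bla under PPARd control, stimulated by 300 nM L165041 (final) alongside test compound for 17 h at 37 C, then FRET fluorescence after 2 h substrate incubation.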

[4] = target: Bile acid receptor (Homo sapiens) (UniProt Q96RI1); test: qHTS assay to identify small molecule antagonists of the farnesoid-X-receptor (FXR) signaling pathway (AID 743217; active means well fitted inhibition curve with a large enough effect in the signal ratio in the repeat runs, not every such curve was filed as active; the % refers to the signal ratio)
Sequence of Bile acid receptor (Homo sapiens) (Q96RI1 whole entry, looked up): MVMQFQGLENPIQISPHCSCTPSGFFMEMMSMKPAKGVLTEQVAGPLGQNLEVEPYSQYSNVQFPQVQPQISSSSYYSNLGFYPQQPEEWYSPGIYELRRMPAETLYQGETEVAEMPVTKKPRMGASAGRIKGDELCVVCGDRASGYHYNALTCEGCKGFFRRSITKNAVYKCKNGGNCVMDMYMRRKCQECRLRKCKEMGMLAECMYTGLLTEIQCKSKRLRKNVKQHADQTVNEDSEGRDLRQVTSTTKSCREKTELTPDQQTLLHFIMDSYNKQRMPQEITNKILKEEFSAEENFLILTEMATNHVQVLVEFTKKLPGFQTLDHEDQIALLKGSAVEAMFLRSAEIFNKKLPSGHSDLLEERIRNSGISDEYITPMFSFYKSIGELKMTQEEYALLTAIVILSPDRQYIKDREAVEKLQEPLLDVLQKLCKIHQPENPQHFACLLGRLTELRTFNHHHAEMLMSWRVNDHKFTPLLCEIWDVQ
How it was run: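 Beta-lactamase reporter under UAS control in HEK 293T cells; compound exposure 16 h at 37 °C in the presence of chenodeoxycholic acid (50 uM final); signal from B/G FRET substrate after 2 h at room temperature.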

[5] = qHTS assay to identify small molecule agonists of the farnesoid-X-receptor (FXR) signaling pathway - cell viability counter screen (AID 743218; active means well fitted curve in the direction sought with a large enough effect in the repeat runs; an effect the other way counts as inactive or inconclusive; further: nearly all actives have a fitted effect of over 45% in size)
How it was run: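 In GeneBLAzer FXR-UAS-bla HEK 293T cells, compounds act for 16 h at 37 C. Cell viability is then scored in the reporter wells by CellTiter-Glo, 30 min at RT, luminescence.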

[6] = target: Bile acid receptor (Homo sapiens) (UniProt Q96RI1); test: qHTS assay to identify small molecule agonists of the farnesoid-X-receptor (FXR) signaling pathway (AID 743220; active means well fitted activation curve with a large enough effect in the signal ratio in the repeat runs, not every such curve was filed as active; the % refers to the signal ratio)
How it was run: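 Beta-lactamase reporter under UAS control in GeneBLAzer FXR HEK 293T cells (5000/well) measured with LiveBLAzer FRET substrate after 2 h at room temperature. Compound exposure lasted 16 h at 37C.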

[7] = qHTS assay to identify small molecule antagonists of the farnesoid-X-receptor (FXR) signaling pathway - cell viability counter screen (AID 743221; active means well fitted cell-killing curve with a large enough effect in the repeat runs, not every such curve was filed as active; further: nearly all actives have a fitted effect of over 50% in size)
How it was run: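 HEK 293T FXR-bla cells, 5 h pre-incubation; compound + CDCA 50 uM final, 16 h, 37 C; beta-lactamase FRET read first, then CellTiter-Glo luminescence, 30 min RT.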

[8] = target: Vitamin D3 receptor (Homo sapiens) (UniProt P11473); test: qHTS assay to identify small molecule agonists of the vitamin D receptor (VDR) signaling pathway (AID 743222)
Sequence of Vitamin D3 receptor (Homo sapiens) (P11473 whole entry, looked up): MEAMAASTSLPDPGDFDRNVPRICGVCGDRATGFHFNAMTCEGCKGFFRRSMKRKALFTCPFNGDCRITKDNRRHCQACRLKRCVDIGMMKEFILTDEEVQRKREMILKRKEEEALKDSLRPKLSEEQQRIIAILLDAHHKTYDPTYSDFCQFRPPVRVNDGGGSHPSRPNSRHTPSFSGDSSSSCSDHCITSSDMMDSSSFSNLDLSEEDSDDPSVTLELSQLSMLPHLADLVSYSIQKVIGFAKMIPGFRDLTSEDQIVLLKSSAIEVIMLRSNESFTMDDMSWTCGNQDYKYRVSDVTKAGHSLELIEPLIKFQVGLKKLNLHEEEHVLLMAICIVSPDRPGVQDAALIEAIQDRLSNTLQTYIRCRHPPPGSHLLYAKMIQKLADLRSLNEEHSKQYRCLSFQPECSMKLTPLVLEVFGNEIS
How it was run: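 Agonist activity measured in VDR-bla reporter cells. Exposure 16 h, 37C, 5% CO2; detection by B/G FRET substrate, 2 h RT.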

[9] = target: Vitamin D3 receptor (Homo sapiens) (UniProt P11473); test: qHTS assay to identify small molecule antagonists of the vitamin D receptor (VDR) signaling pathway (AID 743223; active means well fitted inhibition curve with a large enough effect in the signal ratio in the repeat runs, not every such curve was filed as active; the % refers to the signal ratio)
How it was run: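 Beta-lactamase reporter read-out: FRET substrate fluorescence after 2 h at room temperature, following 16 h exposure of VDR-bla cells to test compound plus 3 nM (final) 1alpha,25-dihydroxyvitamin D3 agonist at 37C.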

[10] = qHTS assay to identify small molecule antagonists of the vitamin D receptor (VDR) signaling pathway - cell viability counter screen (AID 743225; active means well fitted curve in the direction sought with a large enough effect in the repeat runs; an effect the other way counts as inactive or inconclusive; further: nearly all actives have a fitted effect of over 50% in size)
How it was run: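 Viability counter screen run in the same wells as the beta-lactamase reporter assay: HEK 293T VDR-UAS-bla cells, 16 h compound exposure at 37C with 3 nM (final) 1-alpha,25-dihydroxyvitamin D3. CellTiter-Glo luminescence, 30 min, room temperature.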

[11] = qHTS assay to identify small molecule agonists of the NFkB signaling pathway - cell viability counter screen (AID 1159515); further: series mostly up to about 61 µM; nearly all actives have a fitted effect of over 55% in size
How it was run: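 Viability in NFkB-bla ME-180 cells was measured by CellTiter-Glo luminescence, 30 min room temperature, in wells already treated 5 hr with compounds and read for reporter FRET.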

[12] = qHTS assay to identify small molecule agonists of the endoplasmic reticulum stress response signaling pathway (AID 1159516; active means well fitted activation curve with a large enough effect in the signal ratio in the repeat runs, not every such curve was filed as active; the % refers to the signal ratio)
How it was run: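 ER stress element reporter (bla) in HeLa. 1,500 cells/well, overnight attachment; 5 hr compound; 2 hr RT substrate; dual-emission fluorescence.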

[13] = qHTS assay to identify small molecule agonists of the endoplasmic reticulum stress response signaling pathway - cell viability counter screen (AID 1159517);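 further: HeLa cells carrying an ER stress response element beta-lactamase reporter; series mostly up to about 61 µM; nearly all actives have a fitted effect of over 50% in size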
How it was run: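 HeLa cells carrying an ESRE-driven beta-lactamase reporter receive compound for 5 hr at 37 C. Cell viability is then gauged with CellTiter-Glo by luminescence, 30 min at room temperature.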

[14] = target: Nuclear receptor ROR-gamma (Homo sapiens) (UniProt P51449); test: qHTS assay to identify small molecule antagonists of the retinoid-related orphan receptor gamma (ROR-gamma) signaling pathway (AID 1159521; active means well fitted curve in the direction sought with a large enough effect in the repeat runs; an effect the other way counts as inactive or inconclusive)
How it was run: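 Luminescence readout (ONE-Glo, 30 min RT) after 16 h doxycycline induction; loss of signal scored as antagonism. CHO cells with TET-inducible RORγ and RORE-LUC reporter; compounds added 2 h before 1 uM final doxycycline.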

[15] = qHTS assay to identify small molecule agonists of the AP-1 signaling pathway - cell viability counter screen (AID 1159525); further: nearly all actives have a fitted effect of over 55% in size
How it was run: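 Luminescent ATP readout (Cell Titer Glo, 30 min RT), normalised to DMSO and tetra n-octyl ammonium bromide controls. Cells were ME-180 AP-1-bla in 0.5% dialyzed FBS Opti-MEM, with a 5 h, 37 °C compound exposure.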

[16] = qHTS assay to identify small molecule agonists of the AP-1 signaling pathway (AID 1159526)
[17] = qHTS assay to identify small molecule agonists of the RXR signaling pathway - cell viability counter screen (AID 1159529; active means well fitted curve in the direction sought with a large enough effect in the repeat runs; an effect the other way counts as inactive or inconclusive)
How it was run: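 Luminescence from CellTiter-Glo (30 min, RT) measured viability in the same wells as the beta-lactamase reporter readout. Cells: GeneBLAzer RXR-alpha HEK 293T, 2% charcoal-stripped FBS. Compound exposure 16 hr, 37 C.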

[18] = qHTS assay to identify small molecule agonists of the vitamin D receptor (VDR) signaling pathway - cell viability counter screen (AID 743224; active means well fitted curve in the direction sought with a large enough effect in the repeat runs; an effect the other way counts as inactive or inconclusive)
How it was run: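 VDR-bla cell line, quantitative HTS format; 16 h compound incubation (37C, 5% CO2); ATP-based CellTiter-Glo luminescence measured in the reporter assay wells.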

[19] = qHTS assay to identify small molecule antagonists of the retinoid-related orphan receptor gamma (ROR-gamma) signaling pathway - cell viability counter screen (AID 1159520; active means well fitted curve in the direction sought with a large enough effect in the repeat runs; an effect the other way counts as inactive or inconclusive; further: nearly all actives have a fitted effect of over 50% in size)
How it was run: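 Cytotoxicity was read from cellular ATP (CellTiter-Glo luminescence) after 16 hr at 37 C with 1 uM doxycycline induction. The inducer was added 2 hr after compound transfer to Tet-on ROR gamma CHO cells.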

[20] = target: Retinoic acid receptor RXR-alpha (Homo sapiens) (UniProt P19793); test: qHTS assay to identify small molecule agonists of the RXR signaling pathway (AID 1159527); further: nearly all actives have a fitted effect of over 35% in size
Sequence of Retinoic acid receptor RXR-alpha (Homo sapiens) (P19793 whole entry, looked up): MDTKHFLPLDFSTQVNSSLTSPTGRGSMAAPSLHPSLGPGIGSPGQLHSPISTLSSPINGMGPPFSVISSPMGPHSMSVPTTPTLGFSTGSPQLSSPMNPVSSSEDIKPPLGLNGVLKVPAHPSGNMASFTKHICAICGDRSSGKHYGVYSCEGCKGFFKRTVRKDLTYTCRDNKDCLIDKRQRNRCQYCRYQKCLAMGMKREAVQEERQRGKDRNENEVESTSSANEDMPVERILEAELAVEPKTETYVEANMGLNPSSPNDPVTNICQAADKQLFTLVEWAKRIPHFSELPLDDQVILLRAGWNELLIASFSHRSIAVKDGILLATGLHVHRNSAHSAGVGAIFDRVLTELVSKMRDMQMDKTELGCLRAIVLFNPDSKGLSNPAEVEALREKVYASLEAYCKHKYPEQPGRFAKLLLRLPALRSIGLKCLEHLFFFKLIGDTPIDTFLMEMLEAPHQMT
How it was run: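 Agonist mode; 9-cis retinoic acid positive control. HEK 293T UAS-bla reporter cells, 2% charcoal-stripped FBS, 16 hr compound exposure at 37 C/5% CO2. LiveBLAzer B/G FRET substrate 2 hr RT; ex 405, em 460/530 nm.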

Measured: Potency

Sequence of Peroxisome proliferator-activated receptor delta (Homo sapiens) (Q03181 whole entry, looked up): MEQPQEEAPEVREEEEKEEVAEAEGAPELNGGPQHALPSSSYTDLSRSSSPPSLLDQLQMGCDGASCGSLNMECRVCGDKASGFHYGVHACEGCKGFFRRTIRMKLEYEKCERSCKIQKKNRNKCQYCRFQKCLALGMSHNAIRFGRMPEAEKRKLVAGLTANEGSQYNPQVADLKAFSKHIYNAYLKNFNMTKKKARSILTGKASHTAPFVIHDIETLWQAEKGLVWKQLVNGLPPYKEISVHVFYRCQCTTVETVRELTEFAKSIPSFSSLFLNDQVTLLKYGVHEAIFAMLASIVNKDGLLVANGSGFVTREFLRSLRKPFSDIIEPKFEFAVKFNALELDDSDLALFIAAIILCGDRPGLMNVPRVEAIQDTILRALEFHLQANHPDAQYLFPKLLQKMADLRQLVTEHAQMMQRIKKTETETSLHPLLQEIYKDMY

CC(=O)c1ccc2ccccc2c1
not listed: [18] | [19] | [20]
inactive: all other assays above

COc1c(N2CCNC(C)C2)c(F)cc2c(=O)c(C(=O)O)cn(C3CC3)c12 (stereo not given)
not listed: [1] | [3] | [5] | [6] | [8] | [9] | [17] | [20]
inactive: all other assays above

CN(C)CCN(C)CCN(C)C
inactive: [1] | [7] | [18] | [11] | [12] | [13] | [14] | [15] | [16] | [20] | [17]

c1ccc(Cc2ccccc2)cc1
not listed: [1] | [3] | [9] | [18] | [19]
inactive: all other assays above

CCCC(C)C(=O)OCC (stereo not given)
not listed: [3] | [4] | [6] | [10] | [19]
inactive: all other assays above

CCCCCCCCCCCCCCC(=O)O
not listed: [1] | [2] | [4] | [6] | [8] | [19]
inactive: all other assays above

C=C(C)C(=O)OCC1CCCO1 (stereo not given)
not listed: [18] | [19] | [20]
inactive: all other assays above

CC(=O)c1cnccn1
not listed: [19]
inactive: all other assays above
